AMA1-RON2 inh – inhibitors of Plasmodium falciparum AMA1-RON2 interaction; AlphaScreen AMA1-biotinylated RON2 peptide binding; Potency, µM (titrated, usually from 58.2 µM), inactives show at the top dose activity change, negative = inhibition, usual class: inhibitors; hit rate 0.2% among 360,000; AID 720542;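 note: 0% = vehicle wells and -100% = peptide control; nearly all actives have a fitted effect of over 45% in size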
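AMA1 (3D7) with his tag at 25 nM final met compounds first, then biotinylated RON2 peptide at 25 nM; detection used donor plus acceptor beads, 10 µg/mL apiece, read by AlphaScreen after 30 min at room temperature.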
Sm TGR block – inhibitors of Schistosoma mansoni thioredoxin glutathione reductase. hit rate 3% among 360,000. purified TGR, DTNB reduction, TNB absorbance 405 nm. Potency, µM (highest dose often 114 µM), inactives show at the top dose activity change, negative = inhibition, most hits filed as inhibitors; note: nearly all actives have a fitted effect of over 60% in size
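First, TGR (20 nM dispensed) and NADPH were mixed with compound. Second, a 15 min room-temperature incubation followed. Third, further NADPH and then DTNB were added to start the reaction. Finally, TNB absorbance was monitored kinetically.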
LmPK inhibitor – LmPK (Leishmania mexicana) enzyme inhibition; Q27686; purified LmPK, Kinase-Glo ATP luminescence, 1 h; Potency, µM (highest dose often 57.5 µM), for inactives: at the highest dose activity change, negative = inhibition, actives largely listed as inhibitors; hit rate 0.37% among 290,000; AID 1721
Target sequence (Q27686 whole entry, looked up): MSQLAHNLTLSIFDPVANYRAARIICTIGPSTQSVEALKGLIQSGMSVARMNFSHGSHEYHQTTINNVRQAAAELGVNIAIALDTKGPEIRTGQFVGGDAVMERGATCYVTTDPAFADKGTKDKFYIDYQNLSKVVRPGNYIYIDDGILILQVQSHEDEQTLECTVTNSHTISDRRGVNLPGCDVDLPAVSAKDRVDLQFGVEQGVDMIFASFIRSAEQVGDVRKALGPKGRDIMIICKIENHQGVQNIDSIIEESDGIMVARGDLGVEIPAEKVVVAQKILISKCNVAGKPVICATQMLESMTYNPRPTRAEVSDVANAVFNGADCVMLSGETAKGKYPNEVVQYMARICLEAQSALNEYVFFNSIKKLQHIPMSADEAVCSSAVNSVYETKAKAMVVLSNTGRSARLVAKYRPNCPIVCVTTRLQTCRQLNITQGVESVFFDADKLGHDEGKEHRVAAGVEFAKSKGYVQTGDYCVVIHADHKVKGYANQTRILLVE
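Pyruvate kinase activity monitored as ATP production (luciferase luminescence). Conditions: 0.1 nM enzyme, 0.5 mM PEP, 0.1 mM ADP, 1 h, RT; normalized against uninhibited and no-enzyme wells.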
TbPYK inhibitor – blocks Trypanosoma brucei pyruvate kinase. AID 624173. Q57TT1. hit rate 0.12% among 410,000. Potency, µM (top dose mostly 76.8 µM), inactives show at the top dose activity, negative = inhibition, hits mostly inhibitors. TbPYK enzyme, Kinase-Glo Plus ATP luminescence, 45 min; note: nearly all actives have a fitted effect of over 50% in size
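Readout: single end-point luminescence (Kinase-Glo Plus, 10 min). Reaction conditions were TbPYK/substrate plus 130 uM ADP, 45 min at RT, pH 7.2 TEA buffer. No-enzyme wells served as controls, and data were normalized before concentration-response fitting.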
RE007 growth inh – less growth of the S. pombe RE007 Vpr strain | S. pombe RE007 Vpr strain, BacTiter-Glo ATP luminescence, 24 h | Potency, µM (top dose mostly 92.2 µM), inactives show top-dose activity change, negative = less growth, hits mostly inhibitors | hit rate 0.21% among 360,000; active = well fitted falling curve with a large enough effect; inconclusive = small, poorly fitted or top-dose-only effect; inactive = no such curve, though single readings can be large or run the other way; note: nearly all actives have a fitted effect of over 50% in size
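Fission yeast strain RE007, carrying one chromosomally integrated HIV-1 vpr copy, was seeded at OD 0.01 in PMG+AL medium with 23 nL pinned compound. After 24 h at 30 °C and 99% humidity, viability was read by BacTiter-Glo luminescence.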
Active calls of the source: *; ? = inconclusive; nt = not tested or not shown; [ ] = dose if it differs, or a comment. Rows were chosen to be rich in hits. Some 3.2% of all compounds tested hit in one or more screens of this group. Unless noted, calls come from the whole dose curve; as a rule, active = well fitted curve in the direction sought with a large enough effect; inconclusive = small, poorly fitted or top-dose-only effect, or another doubt; inactive = no such curve, though single readings can be large; an effect the other way counts as inactive or inconclusive. Unless noted, % is set by controls: 0 for no effect and ±100 for the full control effect; potency is the fitted concentration of half-maximal effect.

SMILES	AMA1-RON2 inh	Sm TGR block	LmPK inhibitor	TbPYK inhibitor	RE007 growth inh
COc1ccc(NC(=O)Nc2c[nH]c(=O)[nH]c2=O)c(OC)c1	nt	6%	nt	-3%	nt
CNC(=O)CSc1nnc(NC(=O)Nc2ccccc2)s1	nt	-3%	nt	-23%	nt
CCN(C(=O)c1c(C)oc2ncnc(N3CCCCC3)c12)c1cc(C)ccc1C	nt	10%	nt	1%	nt
CCCc1[nH][nH]c(=O)c1C(c1ccc(Br)cc1)C(C#N)C#N (centres undefined)	5%	?	3%	8%	-27%
C=CCn1c(CSc2nc3ccccc3s2)n[nH]c1=S	31%	4%	?	4.5µM*	5%
Cc1ccc(C(=O)N2CCn3c(C)ccc3C2C)cc1 (centres undefined)	-5%	22µM*	3%	-5%	23%
Cc1cccc(-n2c(-c3ccncc3)n[nH]c2=S)c1	-1%	-6%	14µM*	?	8%
Cc1cc(/C=C2/C(=O)NC(=O)N(c3ccc(Br)cc3)C2=O)c(C)n1C	14%	?	3%	4%	-5%
CN1C(=O)N(C)C(=O)C2(Cc3cc(NC(=O)c4ccc(F)cc4)ccc3N3CCCC32)C1=O (centres undefined)	-6%	40µM*	-9%	-21%	-10%
CCOC(=O)N1CCN(C(=O)Nc2sc3nc4n(c(=O)c3c2C)CCC(C)CC4)CC1 (centres undefined)	-9%	2.8µM*	1%	-15%	0%
CCc1cccc(C)c1NC(=O)CCS(=O)(=O)c1ccc2c(c1)oc(=O)n2C	nt	25µM*	nt	-19%	nt
COc1ccc(C2CC(c3ccc(OC)cc3)n3nc(NC(=O)c4cccs4)nc3N2)cc1 (centres undefined)	60%	6%	-1%	1%	-12%
O=C1c2ccccc2-c2onc3ccc(N4CCCC4)c1c23	?	18µM*	-26%	-6%	?
COc1ccc(-c2cc(C(=O)Nc3c(C)nn(Cc4ccc(F)cc4)c3C)no2)cc1OC	nt	2%	nt	2%	nt
Cc1c(NC(=O)Cc2ccc(Cl)cc2)cccc1-c1nc2cccnc2s1	nt	2%	nt	-3%	nt
O=C(O)c1cccc(N2C(=O)c3cc([N+](=O)[O-])cc4cc([N+](=O)[O-])cc(c34)C2=O)c1	0%	2µM*	-4%	-8%	-8%
COc1cc(-c2nc(CN3CCN(C(=O)c4ccco4)CC3)c(C)o2)ccc1F	-7%	-34%	9%	1%	-1%
NC(=O)c1cccc(N=Cc2cc(Cl)cc(Cl)c2O)c1	7%	nt	-2%	-26%	-13%
O=[N+]([O-])c1ccc(-n2nnnc2-c2ccccc2)c([N+](=O)[O-])c1	7%	18µM*	0%	-6%	nt
Cc1cccc(C(CC(=O)N2CCCCC2)c2ccccc2)c1O (centres undefined)	-3%	28µM*	-5%	1%	16%
CCCCC[C@]12Cc3ccccc3C(O1)c1c(cc(C)oc1=O)O2	nt	8%[22.9 µM]	-5%[11.5 µM]	nt	nt
CCC(C)(C)n1nnnc1C(c1ccc(OC)c(OC)c1)N1CCN(c2cccc(OC)c2)CC1 (centres undefined)	-8%	?	7%	-12%	6%
c1ccc(OCCN2CCOCC2)cc1	14µM*	4%	-9%	-10%	1%
CC(=O)c1ccc(S(=O)(=O)N2CCn3cccc3C2C)cc1 (centres undefined)	-5%	35µM*	nt	0%	-1%
CCCNC(=O)NS(=O)(=O)c1ccc(Cl)cc1	0%	-18%	5%	0%	7%[18.4 µM]
SMILES	AMA1-RON2 inh	Sm TGR block	LmPK inhibitor	TbPYK inhibitor	RE007 growth inh
Cc1ccc(NC2=C/C(=N\S(=O)(=O)c3cccs3)c3ccccc3C2=O)c(C)c1	4.5µM*	-31%	-27%	-12%	-15%
COc1cccc(N2C(=O)NC(=O)/C(=C/c3ccc([N+](=O)[O-])s3)C2=O)c1	-17%	7.9µM*	-2%	?	?
COc1ccc(-c2cn(-c3cccc(C)c3)c(=O)[nH]2)cc1OC	-4%	13µM*	-2%	-12%	2%
Cc1[nH]n(-c2ccccc2)c(=O)c1C(c1cccc([N+](=O)[O-])c1)c1c(C)[nH]n(-c2ccccc2)c1=O	-9%	-23%	-2%	-11%	-11%
COc1ccc(C(=O)NC(=S)NCc2ccccc2)cc1	-13%	5µM*	7%	6%	-19%
C=CCSc1nc2sc(C)c(C)c2c(=O)n1CC=C	22%	16µM*	-3%	-4%	-15%
Cc1ccc(NC(=O)c2cc(S(=O)(=O)NC3CCCCC3)ccc2F)cc1Cl	nt	8%	nt	1%	nt
COc1cc(NC(=O)c2ccc(C)c(Cl)c2)ccc1NC(=O)c1cc2ccccc2o1	nt	10%	nt	3%	nt
Cc1ccc(N(Cc2cc3ccccc3[nH]c2=O)C(=O)c2ccco2)c(C)c1	-9%	-15%	2%	-6%	5%
CC(=O)c1ccc(N2CCN(c3ncnc4c3cnn4-c3cc(Cl)ccc3C)CC2)cc1	nt	-8%	nt	0%	nt
Cc1cc(-c2csc(N)n2)c(C)n1C	28µM*	?	-15%	?	-21%
Cc1ccccc1NC(=S)Nc1ccc2[nH]c(=O)[nH]c2c1	-11%	-33%	-2%	-7%	-8%
Cc1cccc(NC(=O)CN(C)S(=O)(=O)c2cnc[nH]2)c1	6%	6%	-3%	-1%	-3%
CCOC(=O)c1ccc2c(c1)sc1nc(-c3ccc(OCC)cc3)cn12	nt	9%	nt	-13%	nt
CN(C)c1ccc(Nc2nc(-c3cccnc3)cs2)cc1	?	-21%[11.4 µM]	-18%	-7%	-16%
CCc1nn(CC(=O)N2CCN(c3cccc(C)c3)C(C)C2)c(=O)c2cc3sccc3n12 (centres undefined)	nt	25%	nt	10%	nt
Cc1ccc2cc(CN(C(=O)c3cccc(Cl)c3)c3ccccc3)c(=O)[nH]c2c1	nt	-1%	nt	1%	nt
O=C(C#Cc1ccccc1)c1ccco1	-5%	0.89µM*	-4%	4%	8.9µM*
CCc1ccc(N(CC)C(=O)c2sc3nc4n(c(=O)c3c2C)CCCC4)cc1	nt	10µM*	nt	1%	nt
CCOc1cccc(C2c3[nH]c4ccccc4c3CCN2C(=O)Cc2cccc(OCC)c2OCC)c1 (centres undefined)	nt	-3%	nt	6%	nt
COc1ccc(OC)c(/C=N/n2c(-c3n[nH]c4c3CCC4)n[nH]c2=S)c1	105%	2%	-10%	3.5µM*	3%
CCCN(Cc1cccs1)C(=O)Nc1cc(C)cc(C)c1	nt	-7%	nt	-4%	nt
Fc1ccc2cnc(-c3ccccc3)c(-c3cccc(C(F)(F)F)c3)c2c1	0%	6%	nt	0%	4%
CCn1cc(C(=O)OCC(=O)Nc2cccc(Cl)c2C)c(=O)c2ccc(C)nc21	nt	8%	nt	7%	nt
